{"source": "PubChem BioAssay (Tox21)", "note": "Records with an inconclusive call do not appear. A call without a number means that no potency is given here. Activity calls are given as the source filed them. Unless noted, calls come from the whole dose curve; as a rule, active = well fitted curve in the direction sought with a large enough effect in the repeat runs; inconclusive = weak or mixed curves; inactive = no such curve, though single readings can be large; an effect the other way counts as inactive or inconclusive."}
{"biological_target": "Androgen receptor (Homo sapiens) (UniProt P10275)", "sequence (P10275 whole entry, looked up)": "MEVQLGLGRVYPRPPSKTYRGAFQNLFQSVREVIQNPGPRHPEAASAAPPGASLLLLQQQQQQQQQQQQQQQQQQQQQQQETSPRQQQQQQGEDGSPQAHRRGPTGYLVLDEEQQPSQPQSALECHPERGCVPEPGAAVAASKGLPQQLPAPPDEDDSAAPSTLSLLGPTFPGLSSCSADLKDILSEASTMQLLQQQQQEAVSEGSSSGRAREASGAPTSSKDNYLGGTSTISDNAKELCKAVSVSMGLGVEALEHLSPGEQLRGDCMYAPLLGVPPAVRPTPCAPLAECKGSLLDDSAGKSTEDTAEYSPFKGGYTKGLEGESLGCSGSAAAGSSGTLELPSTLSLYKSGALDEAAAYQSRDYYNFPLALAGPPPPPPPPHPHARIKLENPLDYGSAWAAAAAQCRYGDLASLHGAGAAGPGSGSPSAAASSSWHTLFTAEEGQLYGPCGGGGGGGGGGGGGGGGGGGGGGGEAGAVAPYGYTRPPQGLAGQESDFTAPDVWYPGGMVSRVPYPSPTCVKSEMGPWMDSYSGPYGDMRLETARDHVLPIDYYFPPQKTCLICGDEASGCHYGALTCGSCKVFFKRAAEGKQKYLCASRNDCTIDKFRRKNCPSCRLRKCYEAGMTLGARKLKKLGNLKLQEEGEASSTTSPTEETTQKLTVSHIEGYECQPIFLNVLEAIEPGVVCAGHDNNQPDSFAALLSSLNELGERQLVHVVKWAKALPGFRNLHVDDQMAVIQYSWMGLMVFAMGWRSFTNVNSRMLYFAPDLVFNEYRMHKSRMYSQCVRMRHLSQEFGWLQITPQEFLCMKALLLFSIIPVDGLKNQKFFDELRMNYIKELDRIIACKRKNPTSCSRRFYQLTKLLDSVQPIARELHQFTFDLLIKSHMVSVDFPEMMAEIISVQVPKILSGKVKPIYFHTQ", "test": "qHTS assay to identify small molecule antagonists of the androgen receptor (AR) signaling pathway (AID 743035; active = well fitted inhibition curve with a large enough effect in the signal ratio in the repeat runs, not every such curve was filed as active; the % refers to the signal ratio)", "conditions": "HEK293 AR-UAS-bla, R1881-stimulated, beta-lactamase FRET, 16 h; series mostly up to 58.5 µM", "how_it_was_run": "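Fluorescence from a beta-lactamase FRET substrate (LiveBLAzer B/G, 2 h, room temperature) measured inhibition of R1881-stimulated signaling in GeneBLAzer AR-UAS-bla HEK293 cells exposed to compound for 16 h at 37C.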"}
{"smiles": "CCn1ccnc1CC1COc2ccccc2O1", "note": "(stereo not given)", "outcome": "inactive"}
{"smiles": "CC(C)(CC(=O)O)C(=O)O", "outcome": "inactive"}
{"smiles": "CCSC(=O)N(CC(C)C)CC(C)C", "outcome": "inactive"}
{"smiles": "CC(=O)OCC(CCn1cnc2cnc(N)nc21)COC(C)=O", "outcome": "inactive"}
{"smiles": "CN1CC(=O)NC1=N", "outcome": "inactive"}
{"smiles": "NS(=O)(=O)c1ccc(C(=O)O)cc1", "outcome": "inactive"}
{"smiles": "CCCCC/C=C\\CCC=O", "outcome": "inactive"}
{"smiles": "CC(=O)Nc1ccc(S(N)(=O)=O)cc1", "outcome": "inactive"}
{"smiles": "CCN1CCC[C@H]1CNC(=O)c1cc(S(N)(=O)=O)ccc1OC", "outcome": "inactive"}
{"biological_target": "Androgen receptor (Homo sapiens) (UniProt P10275)", "test": "qHTS assay to identify small molecule agonists of the androgen receptor (AR) signaling pathway (AID 743036; active = well fitted activation curve with a large enough effect in the signal ratio in the repeat runs, with a control signal flat, not every such curve was filed as active; the % refers to the signal ratio)", "conditions": "HEK293 AR-UAS-bla GripTite, beta-lactamase FRET ratio, 16 h; series mostly up to 62.4 µM", "how_it_was_run": "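Activation was read as beta-lactamase FRET signal from LiveBLAzer B/G substrate, added for 2 h at room temperature. Before that, GeneBLAzer AR-UAS-bla GripTite (HEK293) cells had 16 h compound exposure at 37C.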"}
{"smiles": "CCn1ccnc1CC1COc2ccccc2O1", "note": "(stereo not given)", "outcome": "inactive"}
{"smiles": "CC(C)(CC(=O)O)C(=O)O", "outcome": "inactive"}
{"smiles": "COC(=O)[C@@H](N)Cc1ccc(O)c(O)c1", "outcome": "inactive"}
{"smiles": "CCSC(=O)N(CC(C)C)CC(C)C", "outcome": "inactive"}
{"smiles": "CC(=O)OCC(CCn1cnc2cnc(N)nc21)COC(C)=O", "outcome": "inactive"}
{"smiles": "N=C(N)c1ccc2cc(OC(=O)c3ccc(N=C(N)N)cc3)ccc2c1", "outcome": "inactive"}
{"smiles": "NS(=O)(=O)c1ccc(C(=O)O)cc1", "outcome": "inactive"}
{"smiles": "CC(=O)Nc1ccc(S(N)(=O)=O)cc1", "outcome": "inactive"}
{"smiles": "CCN1CCC[C@H]1CNC(=O)c1cc(S(N)(=O)=O)ccc1OC", "outcome": "inactive"}
{"biological_target": "Androgen receptor (Homo sapiens) (UniProt P10275)", "test": "qHTS assay to identify small molecule agonists of the androgen receptor (AR) signaling pathway using the MDA cell line (AID 743040; note: nearly all actives have a fitted effect of over 20% in size)", "conditions": "MDA-kb2 AR-luc cells, MMTV luciferase, 16 h; series mostly up to 70.3 µM", "how_it_was_run": "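After a 5 h incubation at 37C and 0% CO2, MDA-kb2 reporter cells were dosed with compounds in DMSO and kept 16 h under the same conditions. Luciferase activity was then read as luminescence with ONE-Glo.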"}
{"smiles": "CCn1ccnc1CC1COc2ccccc2O1", "note": "(stereo not given)", "Potency": "inactive"}
{"smiles": "CC(C)(CC(=O)O)C(=O)O", "Potency": "inactive"}
{"smiles": "COC(=O)[C@@H](N)Cc1ccc(O)c(O)c1", "Potency": "inactive"}
{"smiles": "CCSC(=O)N(CC(C)C)CC(C)C", "Potency": "inactive"}
{"smiles": "CC(=O)OCC(CCn1cnc2cnc(N)nc21)COC(C)=O", "Potency": "inactive"}
{"smiles": "CN1CC(=O)NC1=N", "Potency": "inactive"}
{"smiles": "N=C(N)c1ccc2cc(OC(=O)c3ccc(N=C(N)N)cc3)ccc2c1", "Potency": "inactive"}
{"smiles": "NS(=O)(=O)c1ccc(C(=O)O)cc1", "Potency": "inactive"}
{"smiles": "CC(=O)Nc1ccc(S(N)(=O)=O)cc1", "Potency": "inactive"}
{"smiles": "CCN1CCC[C@H]1CNC(=O)c1cc(S(N)(=O)=O)ccc1OC", "Potency": "inactive"}
{"tested_on": "not listed separately", "test": "qHTS assay to identify small molecule antagonists of the androgen receptor (AR) signaling pathway using the MDA cell line - cell viability counter screen (AID 743041; note: nearly all actives have a fitted effect of over 45% in size; note: potency is the fitted concentration of half-maximal effect)", "conditions": "MDA-kb2 viability, CellTiter-Fluor, 16 h, cells co-treated with R1881 androgen agonist; series mostly up to 70.3 µM", "how_it_was_run": "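R1881-driven MDA-kb2 AR-luc cells, 3,000/well, were dosed with library compounds for 16 h; cell health came from CellTiter-Fluor fluorescence in the reporter wells.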"}
{"smiles": "CN(C)CCCN1c2ccccc2CCc2ccc(Cl)cc21", "Potency": "48.6 µM (active)"}
{"smiles": "C/C=C(\\C)C#N", "Potency": "inactive"}
{"smiles": "NCCc1cnc[nH]1", "Potency": "inactive"}
{"smiles": "CCN(CC)CCNC(=O)c1cc(S(C)(=O)=O)ccc1OC", "Potency": "inactive"}
{"smiles": "N=C(N)c1ccccc1", "Potency": "inactive"}
{"smiles": "CCOC(=O)[C@H](CCc1ccccc1)N[C@@H](C)C(=O)N1[C@H](C(=O)O)C[C@@H]2CCC[C@@H]21", "Potency": "inactive"}
{"smiles": "CCCN1CCCC[C@H]1C(=O)Nc1c(C)cccc1C", "Potency": "inactive"}
{"smiles": "CCn1ccnc1CC1COc2ccccc2O1", "note": "(stereo not given)", "Potency": "inactive"}
{"smiles": "CC(C)(CC(=O)O)C(=O)O", "Potency": "inactive"}
{"smiles": "NC(=O)Nc1ccccc1", "Potency": "inactive"}
{"smiles": "C=CCCCCCCCCC=O", "Potency": "inactive"}
{"smiles": "C[N+](C)(C)CC(O)CC(=O)[O-]", "note": "(stereo not given)", "Potency": "inactive"}
{"smiles": "O=C1CCCN1C1CCCCC1", "Potency": "inactive"}
{"smiles": "O=C(O)CNC(=O)c1ccc([N+](=O)[O-])cc1", "Potency": "inactive"}
{"smiles": "CC/C=C\\CC/C=C/C(OCC)OCC", "Potency": "inactive"}
{"smiles": "Nc1ccc(S(=O)(=O)Nc2ccnn2-c2ccccc2)cc1", "Potency": "inactive"}
{"smiles": "c1ccc(CC2=NCCN2)cc1", "Potency": "inactive"}
{"smiles": "COC(=O)[C@@H](N)Cc1ccc(O)c(O)c1", "Potency": "inactive"}
{"smiles": "Cn1c(N)c(N=O)c(=O)n(C)c1=O", "Potency": "inactive"}
{"smiles": "CCSC(=O)N(CC(C)C)CC(C)C", "Potency": "inactive"}
{"smiles": "CC(=O)OCC(CCn1cnc2cnc(N)nc21)COC(C)=O", "Potency": "inactive"}
{"smiles": "CN1CC(=O)NC1=N", "Potency": "inactive"}
{"smiles": "CCC=O", "Potency": "inactive"}
{"smiles": "CC(=O)OCC(=O)[C@@]1(O)CCC2C3CCC4=CC(=O)CC[C@]4(C)C3[C@@H](O)C[C@@]21C", "note": "(stereo not given in full)", "Potency": "inactive"}
{"smiles": "CN1CCCC1", "Potency": "inactive"}
{"smiles": "CCc1ccc(O)c(OC)c1", "Potency": "inactive"}
{"smiles": "O=C1NC(=O)[C@@]2(CCOc3ccc(F)cc32)N1", "Potency": "inactive"}
{"smiles": "Cc1cc2c(cc1S(N)(=O)=O)S(=O)(=O)CCC2", "Potency": "inactive"}
{"smiles": "CC(C)(C)NCCNC(C)(C)C", "Potency": "inactive"}
{"smiles": "N=C(N)c1ccc2cc(OC(=O)c3ccc(N=C(N)N)cc3)ccc2c1", "Potency": "inactive"}
{"smiles": "C[N+](C)(C)CCCCCC[N+](C)(C)C", "Potency": "inactive"}
{"smiles": "NS(=O)(=O)c1ccc(C(=O)O)cc1", "Potency": "inactive"}
{"smiles": "CCCCC/C=C\\CCC=O", "Potency": "inactive"}
{"smiles": "CC(C)CCCC(C)N", "note": "(stereo not given)", "Potency": "inactive"}
{"smiles": "CC(=O)Nc1ccc(S(N)(=O)=O)cc1", "Potency": "inactive"}
{"smiles": "CCN(Cc1ccncc1)C(=O)C(CO)c1ccccc1", "note": "(stereo not given)", "Potency": "inactive"}
{"smiles": "CCN1CCC[C@H]1CNC(=O)c1cc(S(N)(=O)=O)ccc1OC", "Potency": "inactive"}
